AI-2 QS modul: Vibrio harveyi AI-2 quorum sensing modulators, primary screen, JMH597 strain, luminescence/OD600 ratio; Vibrio harveyi JMH597 AI-2 luminescence/OD600 ratio, 9 h; stronger effect = lower value; strain lacks LuxN and CqsS sensors; 0 = neutral-control median; activity change, % at 7.5 µM; 0.4% of 300,000 active; in the data active means activity change below about -75%, passing the limit was not always enough;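 further: luminescence divided by OD600 gain over 9 h not by final OD600 alone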
H9c2 protect: cardioprotection against H2O2-induced cell death, primary screen, uHTS, H9c2 cells, ATPLite luminescence | H9c2 cardiomyocytes, H2O2 injury protection, 2 h | protection from H2O2 cell death, % at 20 µM | 0.63% of 360,000 active;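 active means compounds giving at least 50% protection of heart cells from peroxide-induced death in the single-dose screen, raw or plate-pattern-corrected value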;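 further: 0% = DMSO wells with peroxide and 100% = DMSO wells without peroxide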
Mot1-301 SUMO: yeast Mot1-301 growth rescue at high temperature, primary screen, SUMOylation pathway inhibitor project, S. cerevisiae, ATP luminescence, 38.5C; S. cerevisiae Mot1-301 growth rescue; percent above DMSO median, 100 means doubled; growth rescue, % at 18.8 µM; AID 2716, 2010; 1% of 320,000 active;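 active means every valid replicate shows activation above 250% relative to neutral control wells; inactive means the rest, any valid replicate at or below 250%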;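 further: OY570 slx delta 5 strain wells were the positive control but not used for scaling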
AHR act: AHR activators, primary screen, cell-based, luminescence, luciferase reporter, human | Aryl hydrocarbon receptor (Homo sapiens), P35869 | AHR-responsive luciferase reporter cells | 2.5% of 320,000 active | activation, % at 5 µM | AID 2796, 2010; in the data active means activation above about 47%;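 further: 0% = vehicle wells and 100% = reference agonist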
Target sequence (P35869 whole entry, looked up): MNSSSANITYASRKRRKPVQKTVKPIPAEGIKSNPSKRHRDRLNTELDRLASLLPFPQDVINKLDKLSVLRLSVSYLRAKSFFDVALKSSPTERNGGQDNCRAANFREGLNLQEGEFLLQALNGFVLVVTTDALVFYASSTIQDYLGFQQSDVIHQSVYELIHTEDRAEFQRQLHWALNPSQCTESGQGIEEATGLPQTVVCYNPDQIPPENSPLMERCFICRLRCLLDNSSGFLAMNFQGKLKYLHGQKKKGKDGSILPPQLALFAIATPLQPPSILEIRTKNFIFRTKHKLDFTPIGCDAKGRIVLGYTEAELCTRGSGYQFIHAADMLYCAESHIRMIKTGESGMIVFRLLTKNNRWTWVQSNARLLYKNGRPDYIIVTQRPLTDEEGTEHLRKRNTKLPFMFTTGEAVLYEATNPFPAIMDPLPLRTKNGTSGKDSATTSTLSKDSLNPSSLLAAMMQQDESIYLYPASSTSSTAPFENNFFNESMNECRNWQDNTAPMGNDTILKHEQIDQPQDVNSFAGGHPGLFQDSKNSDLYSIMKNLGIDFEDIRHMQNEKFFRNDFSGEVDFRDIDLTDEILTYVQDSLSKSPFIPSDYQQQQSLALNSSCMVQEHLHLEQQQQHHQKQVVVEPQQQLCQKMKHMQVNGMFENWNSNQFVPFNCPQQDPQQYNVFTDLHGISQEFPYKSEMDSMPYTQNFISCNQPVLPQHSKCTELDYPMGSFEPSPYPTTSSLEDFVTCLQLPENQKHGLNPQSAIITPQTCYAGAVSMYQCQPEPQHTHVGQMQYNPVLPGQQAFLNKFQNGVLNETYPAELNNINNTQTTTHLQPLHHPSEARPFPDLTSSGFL
NTR1 agonist: agonists of human NTR1, primary screen, imaging, U2OS cells, beta-arrestin-GFP, high content | NTR1-U2OS beta-arrestin-GFP spot imaging, agonist mode | Neurotensin receptor type 1 (Homo sapiens), P30989 | 0.17% of 330,000 active | activation, % at 20 µM;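 active means activation at or above 40% of the spot to cytoplasm intensity ratio, with at least 20 cells analyzed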;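 further: 0% = DMSO without peptide and 100% = 100 nM NTR1 peptide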
NR3A LBD binder: binders of NR3A ligand-binding domain, primary screen, biophysical, differential scanning fluorimetry, uHTS; NR3A LBD differential scanning fluorimetry, Tm shift; 0% = protein alone, 100% = glycine-bound protein; 2.5% of 340,000 active; Glutamate receptor ionotropic, NMDA 3A (GRIN3A) ligand-binding domain; Tm shift relative to glycine control, % at 25 µM; AID 1259313, 2017;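 active means melting temperature shift of at least 10% of the positive control shift, at one fixed dose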
AHR act confirm: AHR activators, confirmation, cell-based, luminescence, luciferase reporter, human. shares compounds with AHR act. 87% of 2,300 active. activation, % at 9 µM. AID 2845, 2010. human cells, AHR-responsive luciferase reporter; in the data active means activation above about 49%;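 further: HepG2 hepatoma cells carrying a DRE-driven firefly luciferase reporter; 0% = vehicle wells and 100% = reference agonist wells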
PXR counter: human PXR activators, counter-screen for AHR activator project, cell-based, luciferase luminescence; shares compounds with AHR act; cell-based PXR reporter; activation, % at 11.6 µM; 88% of 2,300 active; in the data active means activation above about 11%;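 further: human hepatoma DPX-2 cells expressing full-length human PXR; 0% = DMSO and 100% = reference agonist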
An asterisk follows results filed as active; . = not tested or not shown. Only some compounds are listed: those with a hit (about 6.2% of all), similar ones and a draw of the others.

SMILES	AI-2 QS modul	H9c2 protect	Mot1-301 SUMO	AHR act	NTR1 agonist	NR3A LBD binder	AHR act confirm	PXR counter
COc1ccc(N=Nc2nc3cc(Br)c(Br)cc3n2C)c(OC)c1	.	5	-12	83*	.	-11	57*	18*
CC(C)(C)C(C(=O)n1cccc1C#N)c1ccccc1 (stereo not given)	.	-13	7	1	1	1	.	.
COc1ccccc1N=CC1=C(O)CC(c2ccccc2)CC1=O (stereo not given)	-7	12	16	100*	-1	-1	94*	13*
O=C(c1ccc(-c2nc3ccccc3s2)o1)N1CCN(c2ccccc2O)CC1	20	52*	-12	89*	24	-10	85*	37*
O=[N+]([O-])c1ccc(N2CCc3ccccc3C2)cc1	16	12	9	6	1	4	.	.
CN(CC(=O)Nc1ccc(OC(F)(F)F)cc1)C(=O)Cc1cccs1	.	0	-16	7	1	0	.	.
O=C1C=C(c2cccc(Br)c2)C[C@@H](c2ccc3c(c2)OCO3)C1	.	5	-10	86*	4	-1	83*	33*
O=C1C(=O)N2C(=C1C(=O)N1CCCCCC1)c1ccccc1CC21CCCC1	26	8	-17	0	1	2	.	.
N/C(=N\OC(=O)c1ccccc1)c1ccccn1	24	-22	-7	8	0	1	.	.
CCc1ccccc1NC(=O)CNC(=O)c1ccccc1OCc1c(C)noc1C	28	15	0	2	-2	0	.	.
CCOc1ccc(NC(=O)c2cc3ccccc3cc2OC)cc1	2	-8	34	83*	7	32*	91*	.
CC(=O)Nc1ccc(S(=O)(=O)Nc2cc(S(=O)(=O)N3CCCCC3)ccc2O)cc1	.	10	.	.	-1	-1	.	.
Cc1sc(N/N=C/c2ccco2)nc1-c1ccccc1	-6	-1	14	170*	-1	-3	80*	31*
O=c1[nH]c(CN2CCN(c3ccc(F)cc3)CC2)nc2ccccc12	16	13	2	15	0	0	.	.
C(=N\Nc1nc2ccccc2[nH]1)/c1ccncc1	38	-2	-14	108*	-1	0	114*	11*
C/C(=N\NC(=O)c1c[nH]c2ccccc12)c1ccc(C)s1	19	2	19	92*	2	15*	126*	59*
Cc1noc(C)c1COc1ccccc1C(=O)NNC(=O)c1ccccc1F	.	-7	3	92*	-3	0	117*	73*
CN(C)S(=O)(=O)c1cccc(NC(=O)c2cccc(NS(=O)(=O)c3ccccc3)c2)c1	4	-8	-5	2	3	3	.	.
CCSc1ncc(/C=N/Nc2ccccc2)n1C	16	-13	82	89*	3	-2	145*	49*
Cc1ccnc(NC(=O)c2cccs2)c1	3	-12	-1	9	0	1	.	.
Clc1nc2ccccc2cc1/C=N/Nc1nc2ccccc2[nH]1	12	-17	-9	83*	2	-14	73*	21*
Cc1ccc(Cc2c(-c3ccc(Cl)cc3)nc3c(Cl)cc(C(F)(F)F)cn23)cc1	.	1	.	.	.	.	.	.
Cc1c(NC(=O)c2cc(-n3cnnc3)ccc2Cl)cccc1-c1nc2ccccc2s1	11	-14	-9	5	9	-3	.	.
